Data on 40 compounds can be found in PubChem BioAssay (NCATS).

Molecules are shown by their SMILES. Inconclusive results are not listed. Active and inactive are the calls of the source. Calls come from the whole dose curve. Peptide text beside a SMILES is read from it.
Potency is the fitted concentration of half-maximal effect.

A short description of the assay: Primary qHTS to identify inhibitors of SARS-CoV-2 cell entry (AID 1645846). Note: nearly all actives have a fitted effect of over 45% in size. As to conditions: SARS-CoV-2 pseudovirus cell entry assay, luminescence; activity change, negative = inhibition: at 57.1 µM (top of the series) unless noted. An outline of the steps: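 Inhibition of spike-mediated entry was scored in human ACE2-transfected Expi293F cells. Particles were MLV-pseudotyped with Wuhan-Hu-1 S carrying a 19-aa C-terminal deletion; signal was luciferase after two days, scaled between spike PP and fusion-protein-free PP.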
(In qHTS, concentration-response curves come from the screen itself.)
In the case of `CCC(=O)N1CCOc2c(cc(-c3cc(OC)cc(OC)c3)cc2C(=O)N[C@H]2CCCN(C)C2)C1`, the activity change, negative = inhibition is -26.1%.
Consider `Cc1cc(O)cc2c1[C@]1(C)CC[C@H]3C(C)(C)CCC[C@]3(C)[C@H]1C2`, for which the outcome is “inactive [at 5.25 µM]”.
With `O=C(Nc1cnn2ccc(N3CCC[C@@H]3c3cc(F)ccc3F)nc12)N1CC[C@H](O)C1`, the Potency result was “inactive”.
On the same count and under the same terms, then `Fc1ccc(-c2csc3ncnc(NCc4ccc5c(c4)OCO5)c23)cc1`, with 10 µM (active).
As for `C[C@H](Nc1nc(N[C@H](C)C(F)(F)F)nc(-c2cccc(Cl)n2)n1)C(F)(F)F`, the activity change, negative = inhibition is -8.78%.
In the case of `COc1cc2c(NC3CCN(CC4CCCCC4)CC3)nc(N3CCCN(C(C)C)CC3)nc2cc1OCCCN1CCCCC1`, the Potency was 3.16 µM (active).
Consider `Cc1ccc(S(=O)(=O)Cc2nc(-c3ccc(C(=O)NCc4cccnc4)cc3)oc2C)cc1`, for which the activity change, negative = inhibition was -96.2%.
Same read-out and setting: then `FC(F)(F)c1ccc(/C=C/c2nc(COc3ccc(CCCCn4ccnn4)cc3)co2)cc1`, with -95.9%; and `COc1cc(OCc2cccc(-c3ccccc3)c2C)cc(OC)c1CN1CCCC[C@H]1C(=O)O`, with -88.4%.
With `C=CCNC1=C2C[C@@H](C)C[C@H](OC)[C@H](O)[C@@H](C)/C=C(\C)[C@H](OC(N)=O)[C@@H](OC)/C=C\C=C(/C)C(=O)NC(=CC1=O)C2=O`, the Potency was 14.1 µM (active).
With `C=C1CC[C@@H]2[C@](C)(CO)[C@H](O)CC[C@@]2(C)[C@@H]1C/C=C1/C(=O)OC[C@H]1O`, the Potency is 25.1 µM (active).
For the compound `Cc1ccc([N+](=O)[O-])cc1S(=O)(=O)N(C)/N=C/c1cnc2ccc(Br)cn12`, the activity change, negative = inhibition was -94.8%.
On the same count and under the same terms, then `CN1CCN(c2ccc(OC(F)(F)F)c(Nc3ncc4c(n3)-c3c(c(C(N)=O)nn3CCO)CC4)c2)CC1`, with -77.5%.
Turning to `C[C@@H]1COCCN1c1cc(C2(S(C)(=N)=O)CC2)nc(-c2ccnc3[nH]ccc23)n1` (stereo not given in full), the Potency was 10 µM (active).
The same measure, in the same setting: then `Fc1ccc2[nH]ccc2c1-c1nc(N2CCOCC2)c2sc(CN3CCN(CC4CC4)CC3)cc2n1`, with 31.6 µM (active).
On the same count and under the same terms, then `Cc1c(CN2CCC(Nc3ncnc4sc(CC(F)(F)F)cc34)CC2)ccc2c1cc(C#N)n2Cc1cn[nH]c1`, with 8.91 µM (active).
Take `CNC(=O)c1cccc2cc(Oc3ccnc4cc(OCC5(N)CC5)c(OC)cc34)ccc12`: the activity change, negative = inhibition is -98.2%.
On the same count and under the same terms, as for `Fc1cccc(-n2cnc3c(NCc4nc5c(F)c(F)ccc5[nH]4)nc(N4CCOCC4)nc32)c1`, the figure is -62.7%.
With `NC(=O)[C@H]1CCS[C@@H]2C[C@]3(CCCN3C(=O)Cc3ccc(NC(=O)COc4ccc(Cl)cc4Cl)cc3)C(=O)N12`, the Potency is 25.1 µM (active).
With `CC(=O)NCC(=O)N1[C@@H]2CC[C@H]1c1ccc(Nc3ncc(C(F)(F)F)c(NC4CCC4)n3)cc12`, the Potency was 3.16 µM (active).
Take `C/C(=N\NC(=S)N1CCC1)c1ccccn1`: the activity change, negative = inhibition is -96.5%.
On to `O=C(NO)c1cnc(NC2(c3cccc(F)c3)CCCCC2)nc1`, for which the Potency was 28.2 µM (active).
Consider `C[C@H](NC(=O)[C@H]1NCC[C@@H]1O)c1ccc(-c2noc(CCC3CCCC3)n2)cc1`, for which the activity change, negative = inhibition was -92.1%.
On the same count and under the same terms, then `COc1cccc(-c2cc(F)ccc2C2Cc3nc(N)nc(C)c3C(=O)N2)n1` (stereo not given), with -91.7%.
In the case of `CC(=O)N1CCC(Nc2cc(C(=O)NC[C@H](O)CN3CCc4ccccc4C3)ncn2)CC1`, the Potency result is “inactive”.
Turning to `CC(=O)N1CCC[C@H]1C(=O)N[C@@H](Cc1cnc[nH]1)C(=O)N[C@@H](CO)C(=O)N[C@@H](CS)C(=O)N[C@@H](CC(N)=O)C(N)=O` (Ac-PHSCN-NH2), the activity change, negative = inhibition is -1.41%.
Take `Cc1cc(CC(C)CC(C)(C)C)n(O)c(=O)c1` (stereo not given): the Potency is 20 µM (active).
Consider `CNC(=O)CCc1cc(-c2ccc(-c3ccc(C(F)(F)F)cc3)cc2)n(-c2ccc(N3CCNCC3)cc2)n1`, for which the activity change, negative = inhibition is -95.7%.
Take `CC1=C(CO)C(=O)O[C@@H]([C@@H](C)[C@H]2CC[C@H]3[C@@H]4C[C@H]5O[C@]56[C@@H](O)C=CC(=O)[C@]6(C)[C@H]4CC[C@]23C)C1`: the Potency was 1.26 µM (active).
In the case of `CC(=O)Nc1ccc(C(=O)Nc2ccccc2N)cc1`, the Potency result is “inactive”.
With `O=C1NC(=O)[C@@H](c2cn3c4c(cccc24)CCC3)[C@@H]1c1c[nH]c2ccccc12`, the activity change, negative = inhibition is -73.3%.
As for `CN(Cc1ccc(/C=C/C(=O)NO)cc1)CC12CC3CC(CC(C3)C1)C2`, the Potency was 5.01 µM (active).
Still for that read-out and setting: then `CCC[C@H](N[C@H]1CCc2cc(F)cc(F)c2C1)C(=O)Nc1cn(C(C)(C)CNCC(C)(C)C)cn1`, with 31.6 µM (active).
Turning to `CCc1cc2c(c(OCC(F)(F)F)c(C(=O)NC3CCN(C(=O)CO)CC3)n2C)c(=O)n1CC(=O)c1ccccc1`, the activity change, negative = inhibition is -53.6%.
Take `COc1cc2c(Oc3ccc4[nH]c(C)cc4c3F)ccnc2cc1OCC1(N)CC1`: the Potency was 11.2 µM (active).
Take `CC(C)Nc1cc(-c2c[nH]c(C(=O)N[C@H](CO)c3cccc(Cl)c3)c2)c(Cl)cn1`: the Potency was 31.6 µM (active).
Take `NC(CC1c2ccccc2Oc2ccccc21)(C(=O)O)C1CC1C(=O)O` (stereo not given): the activity change, negative = inhibition turned out to be 4.33%.
On the same count and under the same terms, then `Nc1nccc2c1ncn2[C@@H]1C=C(CO)[C@@H](O)[C@H]1O`, with -51.3%.
The same measure, in the same setting: as for `CC[C@H](C)[C@@H]([C@@H](CC(=O)N1CCC[C@H]1[C@H](OC)[C@@H](C)C(=O)N[C@@H](Cc1ccccc1)c1nccs1)OC)N(C)C(=O)[C@@H](NC(=O)[C@H](C(C)C)N(C)C)C(C)C`, the figure is -79.3%.
Same read-out and setting: then `CNCCn1c(=O)c2cc(OC)c(OC)cc2c2cnc3cc4c(cc3c21)OCO4`, with -98.1% [at 11.3 µM].
